The record followed here is PubChem BioAssay.

Unmarked numbers belong to inactive results. How the calls were made is not given here.

This experiment concerns the target Lethal factor (Bacillus anthracis) (UniProt P15917). Put plainly: Bacillus anthracis lethal factor inhibition, microsphere flow cytometry protease assay, validation at 10 µM (AID 588461). Particulars: multiplex microsphere protease cleavage assay, hits give high values. (Flow cytometry measures light scatter and fluorescence of single cells or particles in a stream.)
In general, inhibition refers to the relative decrease from the control value, in per cent. As for `CCc1c(C(C)=O)oc2ccc3c(C)cc(=O)oc3c12`, the inhibition is -2.4%.

On to `O=C(O)c1ccccc1C(=O)OCCCCOC(=O)c1ccccc1C(=O)O`, for which the inhibition is 3.5%.

As to `COc1cc2c(cc1OC)C(c1cc3ccccc3oc1=O)=NC(C)(C)C2`, the inhibition was 0%.

`Cc1ccccc1NC(=O)C1(C)Cc2ccccc2C(=O)O1` (stereo not given): the inhibition was -0.2%.

For the molecule `CCNC(=O)C12CCC(C)(C(=O)O1)C2(C)C` (stereo not given), the inhibition is -7.4%.

On to `O=C(O)c1cc2cc(F)ccc2[nH]1`, for which the inhibition is 4%.

Consider `O=C(O)c1cccnc1Nc1cccc(C(F)(F)F)c1`, for which the inhibition is -3.9%.

Take `CN(C)[C@@H]1C(=O)C(C(=O)NCN2CCCC2)=C(O)[C@@]2(O)C(=O)C3=C(O)c4c(O)cccc4[C@@](C)(O)C3CC12` (stereo not given in full): the inhibition is -8.3%.

In the case of `COc1cc(CNCCc2c[nH]c3ccccc23)cc(Cl)c1OCC(N)=O`, the inhibition was -5.2%.

Consider `CSCC[C@H](NC(=O)NC1CCCC1)C(=O)O`, for which the inhibition is -0.2%.

With `O=C1CCCCCN1Cc1ccccc1`, the inhibition is -2.7%.

Turning to `COc1ccc(/C=N\NC(=O)CCc2c(C)n[nH]c2C)c(OC)c1OC`, the inhibition is 8.6%.

Turning to `CCOCCCNCc1cn(-c2ccc(F)cc2F)nc1-c1ccccc1C`, the inhibition is -0.3%.

In the case of `CCOc1ccccc1Oc1coc2cc(OCC(=O)O)ccc2c1=O`, the inhibition was 0.2%.

In the case of `C[C@]12CCC(=O)C=C1CC[C@@H]1[C@@H]2C(=O)C[C@@]2(C)[C@H]1CC[C@]2(O)C(=O)CO`, the inhibition was -0.3%.

Consider `COc1ccccc1CCn1cnc2c3cc(C)ccc3n(C)c2c1=O`, for which the inhibition was -9.2%.

Consider `CCN(CC)c1ccc([C@H]2[C@@H]3CCCC[C@]3(O)CCN2CC(=O)NCc2ccco2)cc1`, for which the inhibition is -7.7%.

With `Cc1cccc(Nc2ncccc2C(=O)O)c1C`, the inhibition is -4.7%.

For `CCC(CO)NCCNC(CC)CO` (stereo not given), the inhibition is -0.2%.

For `CCC1CCc2c(sc(NC(=O)c3cccnc3)c2C(N)=O)C1` (stereo not given), the inhibition is -6.2%.

Turning to `COc1ccc(-c2nc(NC(C)=O)sc2-c2ccc(OC)cc2)cc1`, the inhibition is 2.3%.

Regarding `COC(=O)c1cc(-c2c(C)oc3cc(OC)ccc3c2=O)c(C)o1`, the inhibition was -6.6%.

`O=P(c1ccccc1)(c1ccccc1)c1nc(-c2ccc(Cl)cc2)oc1N1CCOCC1`: the inhibition was 0.6%.

With `CC1(C)NC(C(=O)O)Cc2c1[nH]c1ccccc21` (stereo not given), the inhibition was -2.8%.

Turning to `FC(F)(F)c1ccc(-c2noc(CN3CCCN(C4CCCCC4)CC3)n2)cc1`, the inhibition is -7%.

As for `COc1ccc2c3c([nH]c2c1)C1(NCC3)C(=O)Nc2ccccc21` (stereo not given), the inhibition was -4.5%.

Regarding `COc1cc(C(=O)NCCCCCC(=O)O)cc(OC)c1OC`, the inhibition is -13.3%.

`N=C(N)c1ccc(OCCCCCOc2ccc(C(=N)N)cc2)cc1`: the inhibition was -2.7%.

Take `O=C(Nc1ccccc1)c1ccccc1CCc1ccccc1`: the inhibition was 3.9%.

For the molecule `CC(C)=CCCC(C)CN1CCC(N2CCC(C(=O)N3CCCC3)CC2)CC1` (stereo not given), the inhibition is -1.1%.

For the molecule `CCCC(=O)Nc1ccccc1NC(C)=O`, the inhibition is -2.9%.

Consider `c1ccc(CNc2ncnc3nc[nH]c23)cc1`, for which the inhibition is -4.8%.

With `O=C(c1cc2cc(Br)ccc2o1)N1CCCC1`, the inhibition is -3.2%.

For `COc1cccc(N2C(=O)[C@H]3C(C(=O)c4cnccn4)=NN[C@H]3C2=O)c1`, the inhibition is 4.8%.

In the case of `O=C1OCCN1/N=C/c1ccc([N+](=O)[O-])o1`, the inhibition was -8.7%.

As for `O=S(=O)(NCCCCCNS(=O)(=O)c1ccccc1)c1ccccc1`, the inhibition is -0.7%.

For the molecule `CCOc1ccc(NC(=O)N[C@@H](CCSC)C(=O)OC)cc1`, the inhibition is -4.6%.

As for `Clc1ccc(Cn2c(CN3CCCC3)nc3ccccc32)cc1`, the inhibition was -0.3%.

In the case of `Oc1[nH]c2ccccc2c1N=Nc1ccccc1`, the inhibition is 1.4%.

As to `C[C@]12CC[C@@H]3c4ccc(O)cc4CC[C@H]3[C@@H]1CC[C@@H]2OC(=O)CCC(=O)O`, the inhibition is -10%.
